Reference: PubChem BioAssay (NCATS)
Records with an inconclusive call do not appear. Calls come from the whole dose curve; as a rule, active = well fitted curve in either direction with a large enough effect (not every such curve was filed as active); inconclusive = small, poorly fitted or top-dose-only effect, or another doubt; inactive = flat fitted curve, though single readings scatter.

Test: AP1 Signaling Pathway (AID 357)
Details: ME-180 (cervical carcinoma) AP-1-bla reporter, EGF-induced, beta-lactamase ratio, 5 h; at 17.2 µM (top of the series) unless noted
How it was run: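 Modulation of EGF-driven AP-1 transcription was assessed with a beta-lactamase reporter in ME-180 cells. Compound and EC50 EGF were co-incubated 5 hours at 37 °C before 2.5-hour CCF4 loading at room temperature and dual-emission reading.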
% is set by controls: 0 for no effect and ±100 for the full control effect.

Activity change, negative = inhibition, inactive:
CC(NC(=O)NCCCC(=O)O)(C(F)(F)F)C(F)(F)F 1.88%
COc1ccc(/C(O)=C2\C(=O)C(=O)N(Cc3ccco3)C2c2cc(OC)ccc2OC)cc1 (stereo not given) 8.52%
COc1ccc(C2C(C#N)=C(C)NC3=C2C(=O)c2ccccc23)cc1 (stereo not given) -6.13%
COc1cc(NC(=O)NC(C)(C(F)(F)F)C(F)(F)F)cc(OC)c1OC -9.62%
CCCOc1ccc(C2/C(=C(/O)c3ccccc3)C(=O)C(=O)N2CCCN(C)C)cc1OC (stereo not given) 13.7%
Cc1noc(NS(=O)(=O)c2ccc(NC(=O)COc3ccccc3)cc2)c1C 2.17%
O=C(NCc1ccco1)c1cnn2c1NC(c1ccccc1)CC2C(F)(F)F (stereo not given) -8.13%
O=C(CN1C(=O)c2ccccc2S1(=O)=O)c1ccccc1 9.24%
CCCOc1ccc(/C(O)=C2/C(=O)C(=O)N(CCN3CCOCC3)C2c2ccccc2)cc1 (stereo not given) -16.7%
COC(=O)/C=c1/s/c(=C(\C#N)C(=O)NCc2ccco2)n(-c2ccccc2)c1=O -2.83%
COCCNc1oc(-c2ccc(F)cc2)nc1C#N -13.6%
COC(=O)c1ccc(CSc2nc(N3CCOCC3)c3c(c2C#N)CC(C)(C)OC3)o1 -9.04%
CCOc1cccc(-c2nn3c(-c4ccccn4)nnc3s2)c1 -15%
COc1cccc(COc2nc3c(c(=O)n(C)c(=O)n3C)n2C)c1 -9.75%
CC1(C(=O)CSc2nc3ccccc3[nH]2)CCC(=O)O1 (stereo not given) 4.25%
